Data from the supplement of paper PMC10849652.
About 8,800 targets were measured; listed, in parts, are those with a hit and a random draw of the rest. About 0.5% of all pairs of compound and target were hits.

Legend:
Test in all cases: log2 fold change, soluble protein after heating vs DMSO (PISA); higher = thermal stabilisation; K562 lysate, 10 uM; active = over 0.2 and 3.5 SD of the protein, either way, in both replicates (recomputed)
[1] = compound: C1=CC=C(C=C1)[C@H](COC2=CC3=C(C=C2)NC(=O)N3)NC(=O)C4=CC=CN(C4=O)CC5=CC(=C(C=C5)F)F
Method in brief: (§1)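 To prepare the extract, K562 pellets were dounce-homogenised in PBS pH 7.4 with 1 mM MgCl2, giving crude material at 1 mg/mL protein. This was treated with 10 μM compound for 30 min, then heated in aliquots for 3 min over 48°C-58°C before pooling and addition of NP-40 to 0.5% at 4°C. Centrifugation at 21,000xg for 90 min left soluble protein in the supernatant, which TMTpro 16plex LC-MS/MS quantified with equalised channel sums. Results are log-two fold changes in thermal stability compared with solvent controls, from duplicates.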

[2] = compound: CC1=C(SC2=C1C(=N[C@H](C3=NN=C(N32)C)CC(=O)N)C4=CC=C(C=C4)Cl)C
Method in brief: as §1

[3] = compound: CC1=C2C(=CC=C1)N=C(N(C2=O)C3=CC=CC=C3C)CN4C=NC5=C(N=CN=C54)N
Method in brief: as §1

[4] = compound: Cc1sc2c(c1C)C(c1ccc(Cl)cc1)=N[C@@H](CC(=O)OC(C)(C)C)c1nnc(C)n1-2
Method in brief: as §1

[5] = compound: c1ccc([C@@H]2C[C@H]2NC2CCNCC2)cc1
Method in brief: as §1

Measured: log2 fold change

DHRS3 (UniProt O75911)
inactive: [1] 0.073 | [2] 0.064 | [3] -0.091 | [4] 0.018 | [5] -0.004

DOCK8 (UniProt Q8NF50)
inactive: [1] -0.011 | [2] -0.004 | [3] 0.013 | [4] 0.005 | [5] 0.05

CXCL14 (UniProt O95715)
Sequence of UniProt O95715 (O95715 whole entry, looked up): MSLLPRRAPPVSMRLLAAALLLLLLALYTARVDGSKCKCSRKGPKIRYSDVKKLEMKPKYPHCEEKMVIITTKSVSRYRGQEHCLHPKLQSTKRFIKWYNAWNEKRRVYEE
inactive: [1] 0.002 | [2] -0.088 | [3] 0.128

DCP2 (UniProt Q8IU60)
inactive: [1] 0.006 | [2] -0.001 | [3] 0.041 | [4] 0.026 | [5] 0.048

CHEK2 (UniProt O96017)
inactive: [1] -0.02 | [2] -0.041 | [3] -0.016 | [4] 0.006 | [5] 0.014

CMSS1 (UniProt Q9BQ75)
inactive: [1] 0.035 | [2] -0.069 | [3] -0.017 | [4] -0.023 | [5] 0.106

CUX1 isoform 3 (UniProt P39880)
inactive: [1] -0.001 | [2] 0.024 | [3] 0.031 | [4] 0.025 | [5] 0.03

CSAD isoform 3 (UniProt Q9Y600)
inactive: [1] -0.081 | [2] 0.137

DPM1 (UniProt O60762)
Sequence of UniProt O60762 (O60762 whole entry, looked up): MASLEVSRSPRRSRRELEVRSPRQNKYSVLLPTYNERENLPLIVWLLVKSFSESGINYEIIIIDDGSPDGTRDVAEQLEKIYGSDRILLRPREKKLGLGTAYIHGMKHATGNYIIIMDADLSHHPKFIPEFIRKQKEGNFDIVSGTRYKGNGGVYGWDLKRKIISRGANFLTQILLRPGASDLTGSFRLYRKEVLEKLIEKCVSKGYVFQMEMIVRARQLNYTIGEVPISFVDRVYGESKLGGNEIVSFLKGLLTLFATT
inactive: [1] -0.01 | [2] 0.048 | [3] 0.022 | [4] 0.073 | [5] 0.093

COL6A5 (UniProt A8TX70)
inactive: [1] 0.025 | [2] 0.052 | [3] 0.089 | [4] -0.061 | [5] -0.545

CWC22 (UniProt Q9HCG8)
inactive: [1] -0.033 | [2] 0.028 | [3] 0.034 | [4] 0.079 | [5] 0.237

COASY isoform 2 (UniProt Q13057)
inactive: [1] -0.049 | [2] -0.002 | [3] 0.03 | [4] 0.07 | [5] 0.01

CMBL (UniProt Q96DG6)
inactive: [1] -0.01 | [2] -0.011 | [3] -0.027 | [4] -0.041 | [5] -0.078

DLD (UniProt P09622)
inactive: [1] 0.005 | [2] -0.017 | [3] 0.008 | [4] -0.022 | [5] -0.076

CXorf38 (UniProt Q8TB03)
inactive: [1] 0.021 | [2] 0.007 | [3] -0.021 | [4] -0.004 | [5] 0.031

DNAH10 (UniProt Q8IVF4)
inactive: [1] 0.069 | [2] 0.014 | [3] 0.095 | [4] -0.081 | [5] -0.274

CSK (UniProt P41240)
inactive: [1] -0.039 | [2] -0.049 | [3] -0.019 | [4] -0.057 | [5] -0.037

CLIP1 isoform 1 (UniProt P30622)
Sequence of UniProt P30622 (P30622 whole entry, looked up): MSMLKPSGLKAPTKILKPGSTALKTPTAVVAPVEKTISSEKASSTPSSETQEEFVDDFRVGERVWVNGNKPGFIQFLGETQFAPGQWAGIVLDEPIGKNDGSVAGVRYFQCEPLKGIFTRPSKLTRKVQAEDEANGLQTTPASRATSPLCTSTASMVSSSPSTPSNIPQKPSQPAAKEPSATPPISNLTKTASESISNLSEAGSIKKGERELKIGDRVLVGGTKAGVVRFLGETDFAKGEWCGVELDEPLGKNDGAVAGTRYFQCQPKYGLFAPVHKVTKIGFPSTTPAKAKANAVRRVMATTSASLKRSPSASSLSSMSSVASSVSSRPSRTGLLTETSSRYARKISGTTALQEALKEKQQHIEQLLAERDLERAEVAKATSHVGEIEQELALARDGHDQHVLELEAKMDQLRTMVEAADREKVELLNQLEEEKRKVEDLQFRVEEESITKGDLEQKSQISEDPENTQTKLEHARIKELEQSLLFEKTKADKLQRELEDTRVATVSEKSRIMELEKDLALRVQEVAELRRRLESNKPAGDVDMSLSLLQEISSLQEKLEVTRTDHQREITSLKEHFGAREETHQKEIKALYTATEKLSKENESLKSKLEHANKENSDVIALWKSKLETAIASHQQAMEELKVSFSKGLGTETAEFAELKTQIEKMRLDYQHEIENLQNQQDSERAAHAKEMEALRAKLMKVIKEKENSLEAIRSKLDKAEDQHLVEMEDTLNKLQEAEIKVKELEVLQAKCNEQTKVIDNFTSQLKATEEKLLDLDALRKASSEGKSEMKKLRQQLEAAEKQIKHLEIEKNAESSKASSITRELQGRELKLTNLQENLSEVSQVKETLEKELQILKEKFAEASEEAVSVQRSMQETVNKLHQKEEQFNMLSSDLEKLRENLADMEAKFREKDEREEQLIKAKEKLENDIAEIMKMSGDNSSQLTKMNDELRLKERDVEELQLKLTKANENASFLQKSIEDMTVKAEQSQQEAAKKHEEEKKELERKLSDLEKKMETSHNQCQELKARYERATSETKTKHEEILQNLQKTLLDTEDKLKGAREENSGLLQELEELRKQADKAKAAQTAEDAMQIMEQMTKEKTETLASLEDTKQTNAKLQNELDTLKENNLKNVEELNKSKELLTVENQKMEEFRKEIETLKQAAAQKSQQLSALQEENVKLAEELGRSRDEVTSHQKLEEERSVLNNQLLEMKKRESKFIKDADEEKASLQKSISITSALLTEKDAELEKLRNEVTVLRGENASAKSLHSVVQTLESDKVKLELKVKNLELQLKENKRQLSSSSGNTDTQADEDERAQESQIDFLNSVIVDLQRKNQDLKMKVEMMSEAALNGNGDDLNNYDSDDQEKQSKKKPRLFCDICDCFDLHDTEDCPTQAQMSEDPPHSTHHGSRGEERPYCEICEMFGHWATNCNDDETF
inactive: [1] 0.04 | [2] -0.008 | [3] -0.002 | [4] -0.028 | [5] -0.019

DMAC2L (UniProt Q99766)
inactive: [1] -0.031 | [2] -0.048 | [3] 0.057 | [4] -0.005 | [5] -0.061

DPY19L3 (UniProt Q6ZPD9)
inactive: [1] 0.183 | [2] -0.131 | [3] -0.106

COG3 (UniProt Q96JB2)
inactive: [1] -0.03 | [2] -0.015 | [3] 0.016 | [4] 0.033 | [5] 0.019

COTL1 (UniProt Q14019)
inactive: [1] -0.018 | [2] -0.019 | [3] 0.01 | [4] 0.031 | [5] 0.064

CNST (UniProt Q6PJW8)
inactive: [1] 0.041 | [2] 0.019 | [3] -0.018 | [4] 0.004 | [5] -0.031

CIC (UniProt I3L2J0)
inactive: [1] -0.03 | [2] -0.034 | [3] -0.109 | [4] 0.042 | [5] -0.02

CNOT2 (UniProt Q9NZN8)
inactive: [1] 0.019 | [2] -0.016 | [3] -0.019 | [4] -0.004 | [5] 0.008

CLPTM1L (UniProt Q96KA5)
inactive: [1] -0.075 | [2] 0.039 | [3] 0.04 | [4] -0.02 | [5] 0.022

COMT (UniProt P21964)
inactive: [1] -0.007 | [2] -0.01 | [3] -0.016 | [4] 0.062 | [5] 0.054

CTNNBL1 (UniProt Q8WYA6)
inactive: [1] -0.003 | [2] 0 | [3] 0.004 | [4] -0.087 | [5] 0.073

CNIH4 (UniProt Q9P003)
Sequence of UniProt Q9P003 (Q9P003 whole entry, looked up): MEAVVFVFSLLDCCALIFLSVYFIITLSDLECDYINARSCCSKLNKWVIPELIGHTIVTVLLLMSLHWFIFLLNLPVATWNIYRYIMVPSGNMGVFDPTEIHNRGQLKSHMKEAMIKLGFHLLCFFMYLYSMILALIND
inactive: [1] -0.355 | [2] -0.301 | [3] -0.017 | [4] 0.11

DERA (UniProt Q9Y315)
inactive: [1] 0.025 | [2] 0.012 | [3] -0.051 | [4] 0.061 | [5] 0.209

CXXC1 isoform 2 (UniProt Q9P0U4)
inactive: [1] 0.006 | [2] 0.07 | [3] 0.032 | [4] -0.173 | [5] 0.029

CRABP2 (UniProt P29373)
Sequence of UniProt P29373 (P29373 whole entry, looked up): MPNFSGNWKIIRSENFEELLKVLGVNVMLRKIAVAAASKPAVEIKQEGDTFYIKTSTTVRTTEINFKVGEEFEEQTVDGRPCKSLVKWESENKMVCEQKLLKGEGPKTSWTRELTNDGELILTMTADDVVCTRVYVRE
inactive: [1] -0.057 | [2] -0.051 | [3] 0.055 | [4] -0.172 | [5] -0.001

CIC (UniProt I3L1Q4)
inactive: [1] 0.006 | [2] 0.225

DCTN1 (UniProt Q14203)
inactive: [1] -0.018 | [2] -0.017 | [3] -0.009 | [4] 0 | [5] 0.034

DES (UniProt P17661)
inactive: [1] 0 | [2] 0.05 | [3] 0.062 | [4] -0.219 | [5] -0.131

DFFB (UniProt O76075)
Sequence of UniProt O76075 (O76075 whole entry, looked up): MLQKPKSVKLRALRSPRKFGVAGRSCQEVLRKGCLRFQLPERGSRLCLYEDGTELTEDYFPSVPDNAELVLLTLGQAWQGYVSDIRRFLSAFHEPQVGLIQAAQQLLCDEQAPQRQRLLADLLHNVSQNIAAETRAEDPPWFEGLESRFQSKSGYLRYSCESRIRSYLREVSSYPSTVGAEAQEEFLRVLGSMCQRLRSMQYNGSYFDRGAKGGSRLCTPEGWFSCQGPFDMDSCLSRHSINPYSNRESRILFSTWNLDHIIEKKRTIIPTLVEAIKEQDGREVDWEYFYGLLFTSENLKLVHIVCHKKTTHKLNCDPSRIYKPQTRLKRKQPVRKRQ
inactive: [1] 0.06 | [2] -0.057 | [3] 0.061 | [4] -0.032 | [5] 0.081

DIAPH3 (UniProt Q9NSV4)
inactive: [1] -0.09 | [2] 0.017 | [3] -0.035 | [4] 0.099 | [5] 0.195

DNAJC3 (UniProt Q13217)
inactive: [1] 0.06 | [2] -0.073 | [3] -0.003 | [4] -0.01 | [5] 0.031

CTPS2 (UniProt Q9NRF8)
inactive: [1] -0.001 | [2] -0.009 | [3] -0.008 | [4] 0.004 | [5] 0

DCUN1D4 isoform 3 (UniProt Q92564)
Sequence of UniProt Q92564 (Q92564 whole entry, looked up): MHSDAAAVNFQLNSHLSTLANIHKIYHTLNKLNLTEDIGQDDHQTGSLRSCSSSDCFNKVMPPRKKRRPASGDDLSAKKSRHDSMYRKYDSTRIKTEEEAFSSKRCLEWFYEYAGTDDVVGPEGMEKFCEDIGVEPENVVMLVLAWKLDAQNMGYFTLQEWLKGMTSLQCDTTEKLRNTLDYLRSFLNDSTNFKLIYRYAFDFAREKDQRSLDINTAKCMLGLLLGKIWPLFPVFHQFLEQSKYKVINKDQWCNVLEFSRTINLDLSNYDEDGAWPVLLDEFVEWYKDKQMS
inactive: [1] 0.084 | [2] 0.087 | [3] 0.055 | [4] -0.139 | [5] 0.055

CYP51A1 (UniProt Q16850)
inactive: [1] 0.028 | [2] -0.105 | [3] -0.058 | [4] -0.028 | [5] -0.007

CLPB isoform 2 (UniProt Q9H078)
Sequence of UniProt Q9H078 (Q9H078 whole entry, looked up): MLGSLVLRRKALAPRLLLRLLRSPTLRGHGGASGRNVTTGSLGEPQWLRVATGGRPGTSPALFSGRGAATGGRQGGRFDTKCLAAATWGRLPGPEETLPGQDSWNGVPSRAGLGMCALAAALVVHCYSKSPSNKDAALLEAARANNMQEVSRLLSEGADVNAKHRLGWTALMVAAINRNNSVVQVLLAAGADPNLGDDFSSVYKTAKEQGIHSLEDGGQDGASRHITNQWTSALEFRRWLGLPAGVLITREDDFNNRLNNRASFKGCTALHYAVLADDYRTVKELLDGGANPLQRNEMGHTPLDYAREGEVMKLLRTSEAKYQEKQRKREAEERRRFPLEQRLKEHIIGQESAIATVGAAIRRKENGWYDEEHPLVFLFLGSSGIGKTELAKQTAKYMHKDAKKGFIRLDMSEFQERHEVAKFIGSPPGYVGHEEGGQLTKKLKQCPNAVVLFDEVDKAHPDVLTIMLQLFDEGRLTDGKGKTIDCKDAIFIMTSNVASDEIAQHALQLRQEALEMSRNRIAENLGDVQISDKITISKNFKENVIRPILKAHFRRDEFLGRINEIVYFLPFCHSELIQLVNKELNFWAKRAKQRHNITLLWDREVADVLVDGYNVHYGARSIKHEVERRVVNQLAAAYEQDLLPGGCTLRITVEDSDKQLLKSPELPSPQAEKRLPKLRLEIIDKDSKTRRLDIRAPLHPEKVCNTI
inactive: [1] -0.031 | [2] -0.012 | [3] 0 | [4] 0.094 | [5] 0.079

CSNK1G3 (UniProt Q9Y6M4)
inactive: [1] -0.041 | [2] 0.017 | [3] -0.013 | [4] 0.006 | [5] -0.03

CMPK2 (UniProt Q5EBM0)
inactive: [1] 0.008 | [2] 0.091 | [3] -0.024 | [4] 0.039 | [5] -0.098

CHUK (UniProt O15111)
inactive: [1] -0.02 | [2] 0.032 | [3] 0 | [4] -0.026 | [5] 0.015

COX20 isoform 2 (UniProt Q5RI15)
inactive: [1] 0.01 | [2] -0.047 | [3] -0.092 | [4] 0.001 | [5] 0.23

COQ9 (UniProt O75208)
inactive: [1] -0.102 | [2] -0.069 | [3] 0.026 | [4] 0.015 | [5] 0.08

CLASP1 (UniProt Q7Z460)
Sequence of UniProt Q7Z460 (Q7Z460 whole entry, looked up): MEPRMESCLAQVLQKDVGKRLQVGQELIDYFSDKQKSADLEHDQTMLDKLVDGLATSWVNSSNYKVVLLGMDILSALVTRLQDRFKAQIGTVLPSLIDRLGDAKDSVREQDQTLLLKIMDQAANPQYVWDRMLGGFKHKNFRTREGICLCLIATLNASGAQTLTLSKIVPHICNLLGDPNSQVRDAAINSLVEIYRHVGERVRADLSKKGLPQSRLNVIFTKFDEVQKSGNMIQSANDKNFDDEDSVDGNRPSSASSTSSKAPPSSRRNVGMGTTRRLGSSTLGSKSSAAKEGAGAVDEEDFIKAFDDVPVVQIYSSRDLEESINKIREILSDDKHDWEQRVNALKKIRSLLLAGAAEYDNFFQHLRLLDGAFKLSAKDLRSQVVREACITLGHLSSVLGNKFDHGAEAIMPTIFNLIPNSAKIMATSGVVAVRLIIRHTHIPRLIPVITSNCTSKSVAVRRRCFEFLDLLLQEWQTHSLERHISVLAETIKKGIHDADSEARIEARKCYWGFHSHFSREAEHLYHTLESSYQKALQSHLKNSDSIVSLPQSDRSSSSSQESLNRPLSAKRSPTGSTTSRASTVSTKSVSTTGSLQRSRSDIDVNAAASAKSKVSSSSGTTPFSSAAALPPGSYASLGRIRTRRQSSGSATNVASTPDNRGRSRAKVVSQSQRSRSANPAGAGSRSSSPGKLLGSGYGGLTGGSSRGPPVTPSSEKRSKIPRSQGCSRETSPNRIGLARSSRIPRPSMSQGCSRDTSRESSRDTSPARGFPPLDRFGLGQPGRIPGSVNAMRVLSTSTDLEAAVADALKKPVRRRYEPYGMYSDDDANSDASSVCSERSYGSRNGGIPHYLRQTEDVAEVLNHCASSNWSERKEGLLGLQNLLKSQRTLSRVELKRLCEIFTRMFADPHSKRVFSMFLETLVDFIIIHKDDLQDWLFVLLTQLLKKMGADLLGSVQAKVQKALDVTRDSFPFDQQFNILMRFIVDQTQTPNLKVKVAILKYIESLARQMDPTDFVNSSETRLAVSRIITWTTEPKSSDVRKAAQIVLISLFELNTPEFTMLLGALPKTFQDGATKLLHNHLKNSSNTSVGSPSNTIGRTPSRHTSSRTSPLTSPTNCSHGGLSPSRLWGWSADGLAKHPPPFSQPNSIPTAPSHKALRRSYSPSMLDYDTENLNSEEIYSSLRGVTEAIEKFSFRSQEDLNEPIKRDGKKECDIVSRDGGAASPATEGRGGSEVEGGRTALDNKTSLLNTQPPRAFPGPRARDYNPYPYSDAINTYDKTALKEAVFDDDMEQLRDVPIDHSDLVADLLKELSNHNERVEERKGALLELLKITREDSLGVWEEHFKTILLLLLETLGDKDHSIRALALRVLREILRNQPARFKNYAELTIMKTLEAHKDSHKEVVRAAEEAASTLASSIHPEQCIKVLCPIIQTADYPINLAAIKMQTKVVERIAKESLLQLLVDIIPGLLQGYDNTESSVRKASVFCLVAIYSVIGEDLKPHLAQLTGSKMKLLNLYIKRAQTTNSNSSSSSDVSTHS
inactive: [1] -0.019 | [2] 0.011 | [3] 0.022 | [4] -0.026 | [5] -0.007

CYCS (UniProt P99999)
inactive: [1] -0.013 | [2] 0.016 | [3] 0.002 | [4] 0.002 | [5] -0.01

CHML (UniProt P26374)
inactive: [1] 0.011 | [2] -0.027 | [3] 0.01 | [4] 0.016 | [5] -0.03

COG7 (UniProt P83436)
inactive: [1] -0.026 | [2] 0.026 | [3] 0.01 | [4] -0.034 | [5] 0.012

CKS1B (UniProt P61024)
inactive: [1] 0.017 | [2] -0.074 | [3] -0.058 | [4] 0.108 | [5] 0.194

COQ8A (UniProt Q8NI60)
inactive: [1] 0.048 | [2] 0.065 | [3] 0.03 | [4] 0.007 | [5] 0

COG4 (UniProt Q9H9E3)
inactive: [1] 0.005 | [2] 0.034 | [3] 0.096 | [4] -0.036 | [5] 0.011

CNOT6L (UniProt Q96LI5)
inactive: [1] -0.014 | [2] 0.017 | [3] -0.013 | [4] -0.049 | [5] -0.164
